What all share (assay): NCI-60 one-dose screen, 48 h (100 = growth as untreated, 0 = no growth, -100 = all killed)
Assay [1] has as its system NCI-H522 lung. Particulars: 10 µM unless noted.
Assay [2] deals with A549/ATCC NSCLC. Particulars: 10 µM unless noted.
Assay [3] has as its system HT29 colon. The note with it: 10 µM unless noted.
The subject of assay [4] is SNB-75 CNS. Particulars: 10 µM unless noted.
Assay [5] has as its system PC-3 prostate. The note with it: 10 µM unless noted.
Assay [6] deals with SK-MEL-5 melanoma. The note with it: 10 µM unless noted.
Assay [7] relates to SK-MEL-28 melanoma. The note with it: 10 µM unless noted.
Assay [8] has as its system EKVX NSCLC. The note with it: 10 µM unless noted.
For assay [9], the system named is CAKI-1 renal. The note with it: 10 µM unless noted.
Assay [10] deals with CCRF-CEM leukemia. Particulars: 10 µM unless noted.
Assay [11] concerns SR leukemia. The note with it: 10 µM.
The test system of assay [12] is RPMI-8226 leukemia. Particulars: 10 µM unless noted.
Assay [13] relates to OVCAR-5 ovarian. The note with it: 10 µM unless noted.
Assay [14] relates to IGROV1 ovarian. Particulars: 10 µM.
For assay [15], the system named is OVCAR-3 ovarian. The note with it: 10 µM unless noted.
Assay [16] concerns HS 578T breast. The note with it: 10 µM unless noted.
The test system of assay [17] is MCF7 breast. Particulars: 10 µM unless noted.
In assay [18] the test system is COLO 205 colon. The note with it: 10 µM.

This is part of a sample that, as a whole, favours compounds with a hit. Of some 83,000 tested, about 20% had one in any assay.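 Single-concentration screen, 48 h exposure, 96-well plates. Endpoint: percent growth. Below 10 = active.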 A number with no mark means an inactive call. Calls of active or inactive are those of the source.

As to `NC(=O)SCC(=O)Nc1ccc([As](=O)(O)O)cc1`, the growth in assay [1] is -9.01% (active); in assay [2] it was 85.9%; in [3] it was 93.7%; in [4], 96.6%; in assay [5], 77.8%; in assay [6] it was 102%. Further, the growth was 101% in assay [7]; 111% in assay [8]; 109% in assay [9]; 59.3% in assay [10]; 100% in assay [11]; 84% in assay [12]. The growth in [13] is 125%; in assay [14] it was 65.5%; in [15], 103%; in assay [16], 82.3%; in [17], 75.3%.

`CN1C(=O)NC(=O)C(N=Nc2ccc(Cl)cc2)C1=O` (stereo unspecified): the growth was 81.3% in assay [1]; 101% in [2]; 99.1% in assay [3]; 126% in assay [4]; 94.6% in [5]; 96% in assay [6]. Besides, the growth in [8] was 96.3%; in [10], 106%; in [11] it was 100%; in [12] it was 96.1%; in assay [13] it was 98.9%; in assay [14] it was 129%. In addition, the values for the growth in [15] and in assay [16] were 105% and 114%, respectively.

With `O=C(CI)Nc1ccc(Br)cc1`, the growth in assay [2] was 90.9%; in assay [18] it was -78.2% (active); in [3], -87.4% (active); in assay [4], 96.7%; in [5], 87.3%; in assay [6], 62.6%. The growth is 109% in assay [7]; 102% in assay [8]; -67.5% (active) in [9]; -31.7% (active) in assay [10]; -53% (active) in assay [11]; 36.6% in assay [12]. The growth in assay [13] is 94.9%; in assay [14], -55.2% (active); in assay [15] it was -78.7% (active); in [17], 32.4%.

In the case of `CC(C)[C@]12O[C@H]1[C@@H]1O[C@]13[C@]1(O[C@H]1C[C@H]1C4=C(CC[C@@]13C)C(=O)OC4)[C@@H]2OC(=O)OC(C)(C)C`, the growth in [1] was -34.3% (active); in assay [2], 16.7%; in [3], 1.27% (active); in [4], -60.5% (active); in assay [5], 19.8%; in [6], -2.1% (active). Moreover, the growth in assay [7] is -1.69% (active); in [8] it was -22.4% (active); in assay [9], -49.8% (active); in [10], 13.4%; in [11], 3.66% (active); in assay [12], 20.6%. The growth was 24.4% in assay [13], -5.58% (active) in assay [14], 5.42% (active) in [15] and -6.44% (active) in assay [16].

Take `COC(=O)C(=[N+]=[N-])C(=O)OC`: the growth in assay [1] is 94%; in assay [2], 99.3%; in [3], 101%; in assay [4], 80.6%; in assay [5] it was 92.3%; in assay [7], 105%. Also, the growth in assay [9] is 109%; in assay [10] it was 61.4%; in [11] it was 100%; in assay [12] it was 96.4%; in assay [13], 107%; in assay [14] it was 110%. Further, the growth in [15] was 118%; in assay [16], 121%.

As to `C=CCc1ccc(OC(=O)Cc2ccccc2)c(OC)c1`, the growth in assay [1] is 90.4%; in assay [2], 104%; in assay [3] it was 115%; in assay [4], 76.3%; in assay [5] it was 100%; in assay [7], 106%. The growth in assay [9] is 95.2%; in [10], 101%; in assay [14] it was 99.8%; in [16], 114%; in assay [17], 96%.

For the compound `C1CN1c1nc(N2CC2)nc(N2CC2)n1`, the growth in assay [2] is 59.8%; in assay [18] it was 61.4%; in assay [3] it was 44.9%; in [4], -17.6% (active); in assay [5], 45.2%; in [6], 20.1%. In addition, the growth in assay [8] is 86.3%; in [9] it was 6.72% (active); in assay [10], 15.6%; in assay [11] it was 6.79% (active); in assay [12], 29.3%; in assay [13], 64.5%. In addition, the growth in assay [14] is -3.62% (active); in assay [15], 65.8%; in assay [16] it was 72.3%; in assay [17], 20.9%.

For `CCC(C)[C@H]1O[C@]2(C=C[C@@H]1C)C[C@@H]1C[C@@H](C/C=C(\C)[C@@H](OC3C[C@H](OC)C(O[C@H]4C[C@H](OC)[C@@H](O)[C@H](C)O4)[C@H](C)O3)[C@@H](C)/C=C/C=C3\CO[C@@H]4[C@H](O)C(C)=C[C@@H](C(=O)O1)[C@]34O)O2` (stereo partly specified), the growth in assay [1] is -28.8% (active); in assay [2] it was 6.21% (active); in [18] it was -64.5% (active); in assay [3], -63.6% (active); in assay [4] it was 3.26% (active); in assay [5], -5.32% (active). Besides, the growth in [6] was -79.2% (active); in assay [7], -82.4% (active); in [8] it was 14.6%; in [11], -28.1% (active); in assay [14], 13%; in [16] it was -13% (active). In addition, in assay [17], the growth is 10.4%.

With `O=C(CCCN1CCC2(CC1)C(=O)NCN2c1ccc(F)cc1)c1ccc(F)cc1`, the growth in assay [1] is 87.5%; in assay [18], 124%; in [3] it was 111%; in assay [4] it was 92.4%; in assay [5], 101%; in [7], 118%. Moreover, the growth was 135% in assay [8]; 121% in assay [9]; 96.9% in [10]; 99.2% in [11]; 101% in assay [12]; 91.3% in assay [13]. Moreover, the growth in assay [15] was 124%; in assay [16] it was 133%.
